Source: PubChem BioAssay
Mot1-301 SUMO = blocks SUMOylation pathway, rescuing yeast Mot1-301 growth | S. cerevisiae Mot1-301 growth rescue, ATP luminescence, 38.5C; percent above DMSO median, 100 means doubled | growth rescue, % at 18.8 µM | 1% of 320,000 active;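 active means every valid replicate shows activation above 250% relative to neutral control wells; inactive means the rest, any valid replicate at or below 250%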
Efflux pump mplx = antifungal efflux pump inhibition, Nile Red retention. AID 485275. 0.44% of 330,000 active. inhibition, % at 10 µM. S. cerevisiae Candida pump triplex;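 active means plate passing quality check with inhibition over a set limit, or well fluorescence over plate mean plus 4 SD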;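 further: Nile Red retained in pooled yeast measured as flow cytometry median fluorescence; higher means more Nile Red kept so more efflux inhibition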
sPLA2-III inh = Blocks human group III sPLA2 activity; Q9NZ20; QFRET BODIPY PC-A2 liposome hydrolysis, fluorescence; 0.56% of 370,000 active; inhibition, % at 12.2 µM;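 active means inhibition above mean plus 3 SD of compounds lying within the high and low control bounds, cut at about 19% in these data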
Target sequence (Q9NZ20 whole entry, looked up): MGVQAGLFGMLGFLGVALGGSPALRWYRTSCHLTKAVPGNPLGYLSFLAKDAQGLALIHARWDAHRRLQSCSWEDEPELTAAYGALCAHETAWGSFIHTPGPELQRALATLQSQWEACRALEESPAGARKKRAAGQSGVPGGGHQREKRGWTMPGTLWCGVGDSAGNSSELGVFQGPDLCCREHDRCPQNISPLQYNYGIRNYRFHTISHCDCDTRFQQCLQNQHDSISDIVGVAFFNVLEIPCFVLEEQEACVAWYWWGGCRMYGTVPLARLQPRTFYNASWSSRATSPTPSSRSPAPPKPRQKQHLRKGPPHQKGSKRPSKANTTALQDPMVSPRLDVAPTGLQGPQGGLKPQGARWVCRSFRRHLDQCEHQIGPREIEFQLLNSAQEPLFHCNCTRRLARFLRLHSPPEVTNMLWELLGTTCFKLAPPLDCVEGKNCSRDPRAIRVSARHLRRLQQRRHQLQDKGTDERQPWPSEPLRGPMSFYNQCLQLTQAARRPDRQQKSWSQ
SKN-1 inh = inhibitors of C. elegans SKN-1; 0.49% of 360,000 active; C. elegans VP596 Pgst-4::GFP/RFP ratio, acrylamide-induced, 24 h; inhibition, % at 21.8 µM;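 active means interference check ratio from 0.5 to 1.5 plus GFP to RFP signal ratio inhibition reaching or exceeding a fixed threshold, cut at about 30% in these data, passing the limit was not always enough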
Mot1 SUMO dose = SUMO pathway inhibitors in yeast Mot1-301 growth; shares compounds with Mot1-301 SUMO; S. cerevisiae Mot1-301 galactose growth, ATP luminescence, 24 h; -100 = growth of slx-deleted rescue strain; growth activity, percent, % at 42 µM; 2,300 tested, under 10 active; AID 493004;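 active means Signal drops as the depositor expects, and the fitted half-maximal dose is no more than ten times the top valid tested dose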;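 further: more negative values mean stronger growth rescue toward the control strain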
A number is an active result; – = inactive; · = no result shown; + = active, no number. The list is not random: actives were taken first. Their share in the collection is about 2.2%.

SMILES	Mot1-301 SUMO	Efflux pump mplx	sPLA2-III inh	SKN-1 inh	Mot1 SUMO dose
O=C(CC(c1ccccc1)c1ccccc1O)NCCN1CCOCC1 (configuration not stated)	428	–	–	–	–
CN(C)c1cccc(/C=C2\CC3(OC(=O)c4cccc(F)c4)CCCN2C3)c1 (configuration not stated)	·	·	–	·	·
CC(OC(=O)c1cnccn1)C(=O)c1ccccc1 (configuration not stated)	433	–	–	–	–
N=c1c(C(=O)NCc2ccco2)cc2c(=O)n3ccccc3nc2n1Cc1ccccc1	–	–	–	–	·
CCC(CC)C(=O)N1CCCC(c2nc(-c3cccs3)no2)C1 (configuration not stated)	503	–	–	–	–
CCOC(=O)N[C@H](C(=O)N1CCC[C@H]1C(=O)NCc1ccccc1)C(C)C	·	·	–	·	·
CCOC(=O)[C@H]1[C@H]2COc3ccc(OC)cc3[C@@H]2N2C(=O)c3ccc(C)cc3NC(=O)[C@@]12C	–	–	–	–	·
Cc1cc(N2CCNC[C@@H]2C)ccc1N1CCN(Cc2ccccc2)[C@@H](C)C1	·	·	–	·	·
Cc1noc(C)c1Cc1ccc(O)cc1	472	–	–	–	–
O=C(CSc1nnc2ccccn12)NNC(=O)c1ccc(Cl)cc1	599	–	–	–	–
Cc1nc2ccc(NC(=O)c3ccco3)cc2s1	363	–	–	–	–
O=C(Cc1ccccc1)NN1CCCCC1	–	–	–	–	·
COc1nc(-c2ccccc2)ccc1-c1noc(-c2ccccc2)n1	558	–	–	–	–
O=C(OCc1nnc(-c2ccccc2)o1)C1CC(=O)N(CCc2ccccc2)C1 (configuration not stated)	–	–	–	–	·
Cc1ccc(S(=O)(=O)N2CCOCC2)cc1NC(=O)COC(=O)CCC(=O)c1cccs1	522	–	–	–	–
Cc1nn(CCCC(=O)NCc2ccccc2)c(=O)c2nn(-c3ccccc3)c(C)c12	–	–	–	–	·
O=C(CN1CCN(Cc2ccc(F)cc2)CC1)NCc1ccccc1	651	–	–	–	–
Cc1ccc(S(=O)(=O)Cc2ccc(C(=O)N3CCN(c4ccccn4)CC3)o2)cc1	537	–	–	–	–
Cc1nn(C(C)(C)C)c(OC(=O)c2ccc3c(c2)OCO3)c1S(=O)(=O)c1ccccc1	+	–	–	–	–
CN(C)CCCNc1oc(-c2ccccc2Cl)nc1S(=O)(=O)c1ccccc1	–	–	–	–	·
COc1ccc(C(=O)O/N=C(\N)c2ccccc2)cc1OC	380	–	–	–	–
C#CCOCCOCCOCCNc1nc(N2CCN(C(=O)CCCCCCCCCCNC(=O)[C@H](CO)n3cc(CCCCCN)nn3)CC2)nc(N2CCN(C(=O)CCCCCCCCCCNC(=O)[C@H](CCCN=C(N)N)n3cc(C[C@@H](C)CC)nn3)CC2)n1	–	–	·	·	·
Cn1c(=O)[nH]c(=O)c2c1nc(Sc1ccccc1)n2CCc1ccccc1	614	–	–	–	–
Cc1ccc(NC(=O)CN(C)C(=O)c2cccc(Br)c2)cc1	695	–	–	–	–
O=C(CNC(=S)N(Cc1ccccc1)Cc1ccccc1F)NCc1ccc(Cl)cc1	·	·	–	–	·
SMILES	Mot1-301 SUMO	Efflux pump mplx	sPLA2-III inh	SKN-1 inh	Mot1 SUMO dose
O=Cc1cc2ccccc2nc1SCc1ccc(Cl)cc1	–	–	–	–	·
O=C(COC(=O)c1cccnc1Cl)NCCC1=CCCCC1	–	–	–	–	·
Cc1ccc(/C=C2\SC(N3CCCC3)=NC2=O)cc1	477	–	–	·	–
CN=C(Nc1cccnc1)c1ccccc1	421	–	–	–	–
N#CC1=C(SCC(N)=O)NC(=O)CC1c1cccc2ccccc12 (configuration not stated)	·	·	–	–	·
COc1cc(CNc2ncnc3c2ncn3[C@H]2CN(Cc3ccc4c(c3)OCO4)C[C@@H](CO)O2)cc(OC)c1OC	·	·	–	–	·
S=c1[nH]nc(-c2cccc(Cl)c2)n1Cc1ccccc1	–	–	–	–	·
OCC1(Cc2cccc(Cl)c2)CCCN(Cc2cnn(-c3ccccc3)c2)C1 (configuration not stated)	–	–	–	–	·
OC(COCc1ccccc1)CN1CCCCC1 (configuration not stated)	–	–	–	–	·
O=[N+]([O-])c1ccc(Oc2cccc(Br)c2)c2ccncc12	–	–	–	–	·
COc1ccccc1C(=O)Nc1ccncc1	–	–	–	–	·
CCNC(=O)C1CC(=O)N(Cc2ccc3c(c2)OCO3)C(=Nc2ccc(F)cc2)S1 (configuration not stated)	781	–	–	–	–
CCNc1nc(NCC)nc(SCCOC(=O)Nc2ccccc2)n1	+	–	–	–	–
Fc1ccc(-c2nnc3ccc(N4CCCC4)nn23)cc1	775	–	–	–	–
CCC1CCCCN1CCCNC(=O)C1CCC(CNS(=O)(=O)c2c(C)cc(C)cc2C)CC1 (configuration not stated)	509	–	–	–	–
CC(C)C(NC(=O)C1CCCCC1)C(=O)NCc1ccccn1 (configuration not stated)	–	–	–	–	·
COc1cc(OC)c(C(=O)N2CCN(c3ccccn3)CC2)cc1OC	798	–	–	–	–
CCOC(=O)[C@]12CCCCC/C=C\1N(Cc1ccc(OC)cc1)C(=O)[C@H]2CC(=O)NCc1cccc2ccccc12	·	·	–	·	·
Nc1ccc(S(=O)(=O)NNC(=O)C(=O)NNc2ccccc2)cc1	405	–	–	–	–
Cc1ccccc1NS(=O)(=O)c1ccc2oc(=O)ccc2c1	–	–	–	–	·
O=[N+]([O-])c1cc([N+](=O)[O-])c2cc3ccccc3nc2c1	468	–	–	–	–
O=C1C(=NO)CCc2ccccc21	·	·	–	–	·
O=C(NC1(O)C(=O)c2ccccc2C1=O)c1ccccc1	–	–	–	–	·
Cc1ccc(-c2nc(CS(=O)(=O)CC(=O)NC3CCCCC3C)c(C)o2)cc1 (configuration not stated)	699	–	–	–	–
Cc1ccc(N=c2ssnc2Cl)cc1	471	–	–	–	–
SMILES	Mot1-301 SUMO	Efflux pump mplx	sPLA2-III inh	SKN-1 inh	Mot1 SUMO dose
O=C(CSc1nnc(CNC(=O)c2ccccc2F)o1)NCCc1ccccc1	+	–	–	–	–
O=C(c1ccc(Br)cc1)C(CN1CCOCC1)c1ccccc1 (configuration not stated)	460	–	–	–	–
Cc1ccc(N(C(C)C(=O)Nc2ccccc2C(=O)N2CCOCC2)S(C)(=O)=O)cc1C (configuration not stated)	·	–	–	–	·
CCN(CC)C(=O)CSc1nnc(SCc2ccc(Cl)cc2)s1	510	–	–	–	–
CCOc1ccccc1Nc1nnc(SCc2nnc(-c3cc(OC)c(OC)c(OC)c3)o2)s1	608	–	–	–	–
COc1ccccc1/C=C/C(=O)N1CCc2cc(OC)c(OC)cc2C1C (configuration not stated)	389	–	–	–	–
CC(C)c1[nH]nc2c1C(c1ccccc1)N(c1ccccc1)C2=O (configuration not stated)	·	·	–	·	·
